Assay outcomes: PubChem, National Center for Advancing Translational Sciences (NCATS)
Gal4-VP16 FLuc: Gal4-VP16 reporter inhibition counter-screen; Drosophila S2 Gal4-VP16 UAS-luciferase, luminescence, 20 h; Potency, µM (doses to about 53.6 µM), without a hit: at the highest dose activity, negative = inhibition, usual class: inhibitors; 310,000 compounds, 3.5% hits; AID 2546;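 further: Gal4-VP16 expression switched on by copper sulfate through the metallothionein promoter; potency means the concentration at half of the fitted maximal effect; nearly all actives have a fitted effect of over 50% in size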
ELG1 DNA repair: blocks ELG1-dependent DNA repair in HEK293T cells. HEK293T ELG1-luciferase reporter, luminescence, 16 h; DNA damage induced by 5-fluorouridine. Potency, µM (series often up to 46.1 µM), for inactives: top-dose activity change, negative = inhibition, usual class: inhibitors. 330,000 compounds, 2.3% hits. AID 504467; further: potency means the concentration at half of the fitted maximal effect; nearly all actives have a fitted effect of over 55% in size
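Step one: seed 2,000 cells per well. Step two: pin-transfer compound or DMSO alongside 5-fluorouridine. Step three: incubate 16 hr, 37 °C, 5% CO2. Step four: add ONE-Glo, wait 30 min, read luminescence.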
B2AR arrestin: beta2AR (human) beta-arrestin recruitment activity; Potency, µM (titrated, usually from 46.1 µM), without a hit: top-dose activation, actives largely listed as activators; beta-arrestin recruitment to beta2AR, cell-based reporter; P07550; 330,000 compounds, 0.02% hits;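 further: potency means the concentration at half of the fitted maximal effect; 0% = DMSO controls and full agonism = EC100 isoproterenol or metaproterenol; nearly all actives have a fitted effect of over 65% in size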
RORgamma inh: inhibitors of mouse ROR gamma transcriptional activity; AID 2551; 310,000 compounds, 5.4% hits; Potency, µM (highest dose often 53.6 µM), for inactives: top-dose activity change, negative = inhibition, hits mostly inhibitors; Drosophila S2 Gal4-RORgamma UAS-luciferase reporter, 20 h; further: potency means the concentration at half of the fitted maximal effect; nearly all actives have a fitted effect of over 60% in size
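Read-out: Photinus luciferase luminescence; inhibitors lower reporter signal. Insect Schneider cells with Gal4-ROR gamma fusion under metallothionein promoter, UAS reporter; 700 uM final copper sulfate induction, 20 hr, ambient temperature.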
TSHR antagonist: antagonists of human thyroid stimulating hormone receptor. P16473. TSHR-expressing cells, TSH-stimulated cAMP HTRF, 2 h; stronger effect = lower value. activity change, negative = inhibition, % at 11.5 µM. 330,000 compounds, 0.2% hits;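 active means activity change below a set negative limit, meaning inhibition stronger than a set level, cut at about -70% in these data; inconclusive means activity change between two set negative limits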
Target sequence (P16473 whole entry, looked up): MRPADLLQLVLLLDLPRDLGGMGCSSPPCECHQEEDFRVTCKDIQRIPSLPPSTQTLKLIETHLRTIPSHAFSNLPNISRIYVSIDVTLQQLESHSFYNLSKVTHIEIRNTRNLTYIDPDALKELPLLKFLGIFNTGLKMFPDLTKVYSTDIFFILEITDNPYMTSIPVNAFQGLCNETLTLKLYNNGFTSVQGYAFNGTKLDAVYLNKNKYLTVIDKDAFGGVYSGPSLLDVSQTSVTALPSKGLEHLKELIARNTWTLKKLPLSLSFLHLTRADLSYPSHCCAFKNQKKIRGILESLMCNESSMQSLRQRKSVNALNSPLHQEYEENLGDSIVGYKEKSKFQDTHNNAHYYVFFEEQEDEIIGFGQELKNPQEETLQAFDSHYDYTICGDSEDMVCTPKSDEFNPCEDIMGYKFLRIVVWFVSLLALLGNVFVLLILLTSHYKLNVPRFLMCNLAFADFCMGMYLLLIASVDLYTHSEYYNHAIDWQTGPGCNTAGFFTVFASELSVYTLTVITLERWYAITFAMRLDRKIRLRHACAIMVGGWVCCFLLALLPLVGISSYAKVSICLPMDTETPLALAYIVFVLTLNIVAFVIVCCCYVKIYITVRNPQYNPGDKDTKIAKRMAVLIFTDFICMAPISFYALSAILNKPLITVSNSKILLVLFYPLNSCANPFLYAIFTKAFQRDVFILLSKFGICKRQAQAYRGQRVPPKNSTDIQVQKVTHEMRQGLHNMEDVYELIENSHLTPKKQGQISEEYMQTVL
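Freshly harvested TSHR cells receive pin-tooled compound, then EC80 TSH at 4nM final. After 2 hours at 37 deg C, antibody in lysis buffer and cAMP-d2 are added; 30 minutes at ambient temperature precede the HTRF read.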
Numbers without * were called inactive; ? = inconclusive; / = no result shown; [ ] = dose if it differs, or a comment. Hits are enriched below; roughly 7.5% of the tested compounds scored in any of these assays. Unless noted, the call rests on the fitted dose curve; in most records, active means well fitted curve in the direction sought with a large enough effect; inconclusive means small, poorly fitted or top-dose-only effect, or another doubt; inactive means no such curve, though single readings can be large; an effect the other way counts as inactive or inconclusive. Unless noted, on the % scale 0 is the no-effect control and ±100 the full control effect.

SMILES	Gal4-VP16 FLuc	ELG1 DNA repair	B2AR arrestin	RORgamma inh	TSHR antagonist
CC(=O)c1ccc(/C=C/c2nc3ccccc3n2C)o1	?	?	0%	10µM*	6
CCc1n[nH]c(=S)n1/N=C/c1ccccn1	-3%	7%	0%	2%	0
CCOC(=O)c1ccc(COc2ccc(C(C)C)cc2)o1	-10%	?	0%	-38%	-6
COC(=O)c1cnn(-c2ccc(F)cc2F)c1/C=N/NC(N)=S	-22%	13µM*	-1%	-83%	1
Fc1cccc(NC(=S)Nc2cccnc2)c1	14%	-3%	0%	-9%	-3
O=C(Nc1nnc(-c2ccco2)o1)c1ccc2ccccc2c1	1.1µM*	?	0%	1.4µM*	-5
Cc1ccccc1C(=O)NC(=S)Nc1ccc(S(=O)(=O)N(C)c2ccccc2)cc1	?	-22%	-2%	11µM*	-18
CCOC(=O)N/N=C1/C[C@@H](O)[C@@H](O)[C@@H]2[C@@H]3C(=O)N(c4cccc(Oc5ccccc5)c4)C(=O)[C@H]3CC[C@@H]12	-8%[10 µM]	/	/	2%[10 µM]	/
CCN(CC)C(=O)c1[nH]cnc1C(=O)N[C@@H](CC(C)C)C(=O)OC(C)(C)C	?	-15%	1%	?	1
O=S(=O)(Nc1cccc2cccnc12)c1ccccc1O	3.2µM*	/	/	2µM*	/
CN(C)c1ccc(C(=N)c2ccc(N(C)C)cc2)cc1	23%	/	/	-16%	/
CCN(CC)S(=O)(=O)c1ccc(-c2nnc(SCC(N)=O)n2CC)cc1	-7%	7%	-1%	19%	7
CC(O)C1CCC2C3CCC4CC(O)CCC4(C)C3CCC12C (centres undefined)	-4%	/	/	-4%[10 µM]	/
Cc1ccc(O)c(C(=O)c2cnn(-c3ccccc3)c2)c1	6%	?	0%	33%	-6
CCNC(=S)NNC(=O)c1csc(CC)c1	-23%	0%	0%	4.5µM*	8
CCCCCC(O)/C=C/C=O (centres undefined)	-4%	/	/	25%	/
Cc1c(C(=O)N/N=C/c2c(O)ccc3ccccc23)nnn1-c1nonc1N	7.1µM*	?	0%	4.5µM*	-1
O=c1[nH]c2ccccc2nc1/C=C/c1ccccc1	-8%	?	-1%	-1%	4
CCCC(=O)NC(=S)Nc1cccc(Cl)c1N1CCCCC1	1µM*	-8%	-1%	0.63µM*	-4
CCOC(=O)CNC(=O)O[C@H]1C(=O)c2ccc(OC)cc2O[C@@H]1c1ccc2c(c1)OCO2	22%	/	/	17%	/
Clc1cc(Cl)cc(Cl)c1	3%	/	/	-1%	/
CC(=O)N1CCC2(CC1)C/C(=N\NC(=S)Nc1ccc(C)cc1)c1cc(O)ccc1O2	?	-8%	-1%	10µM*	-2
CCn1ccnc1CN1CCc2c([nH]c3ccccc23)C1C1CCCCC1 (centres undefined)	?	-14%	0%	13µM*	2
CC(NC(=S)Nc1ccccc1Cl)C(c1cccs1)N1CCCC1 (centres undefined)	?	0%	0%	7.9µM*	-3
COc1cc(/C=C/C(=O)OCC(=O)Nc2cc(S(=O)(=O)N3CCOCC3)ccc2Cl)cc(OC)c1OC	/	18µM*	0%	/	3
SMILES	Gal4-VP16 FLuc	ELG1 DNA repair	B2AR arrestin	RORgamma inh	TSHR antagonist
O=C(Nc1nc2ccccc2s1)c1ccc(F)cc1	?	?	0%	4.5µM*	-14
C[C@H](C(=O)O)c1cccc(Oc2ccccc2)c1	-20%[17 µM]	/	/	1%[2.98 µM]	/
CC[C@H]1C2=C3C(CC[C@H]4C(OC)OC[C@](C)([C@@H]34)N(C(=O)OC(C)(C)C)C2)C(CO)C1CO (some centres undefined)	9%	/	/	5%	/
O=[N+]([O-])c1ccc(/C=N/NC(=S)Nc2ccccc2)o1	?	?	0%	?	-3
O=C(Cn1cnc([N+](=O)[O-])n1)NC1CC1	-2%	0%	-1%	17%	31
Oc1ccc(NCc2ccccc2OCc2ccccc2F)cc1	16µM*	?	6%	13µM*	-7
NC(N)=NCCC[C@H](NC(=O)c1ccccc1)C(=O)Nc1ccc([N+](=O)[O-])cc1	2%	/	/	4%	/
Cc1ccc(NC(=O)CC2S/C(=N/N=C3/NC(=O)CS3)NC2=O)cc1 (centres undefined)	-7%	1%	0%	?	3
COc1ccc(CN(CC2CCCO2)C(=O)CN2C(=O)C(C)Oc3ccc(C)cc32)cc1OC (centres undefined)	-2%	8.2µM*	0%	?	5
Cc1ccc(C(=O)N/N=C/c2c(O)ccc3ccccc23)cn1	7.1µM*	?	0%	5µM*	-7
Cc1cc(OC(C)C(=O)Nc2ccncc2)ccc1Cl (centres undefined)	11µM*	?	-1%	19%	-33
C=CCC(CC(O)COCCC)C(=O)NNC(=S)Nc1ccccc1 (centres undefined)	0.79µM*	?	?	0.28µM*	5
COc1cc2nc(N3CCN(c4cc(C)ccc4C)CC3)nc(N)c2cc1OC	16µM*	?	-1%	16µM*	6
CCOC(=O)c1c(NC(=O)/C=C\C(=O)O)sc(C)c1-c1ccccc1	26%	1%	0%	?	-27
CC(C)Cc1ccc(C(=O)Nc2ccc(Cc3ccncc3)cc2)o1	-12%	21µM*	1%	?	-8
COC(=O)c1c(NC(=O)c2ccccc2)sc2c1CC(C)(C)NC2(C)C	16%	6%	0%	4%	-1
CC(C)OC(=O)CC1C(=O)NCCN1C(=S)NC(=O)c1ccccc1 (centres undefined)	-18%[10 µM]	0%	0%	18%	17
CCCOC(C(=O)OC1CCN(C)CC1)(c1ccccc1)c1ccccc1	1%	/	/	-25%	/
